Compounds without any hit were thinned out: in the full panel of roughly 79,000, 15% have a hit. Calls of active or inactive are those of the source. Rule as the data show it: active = growth inhibition above about 70%; inactive = the rest.

A short description of the experiment: NCI Yeast Anticancer Drug Screen. Data for the mlh1 rad18 strain (AID 175). The following applies: S. cerevisiae mlh1 rad18 strain growth inhibition; at 50.0 µM; stronger effect = higher value. Put shortly:
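Inhibition values reflect reduced growth of mutant yeast versus vehicle-treated controls following compound exposure; the mutations affect DNA damage repair.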
Turning to `CCN(CC)C(=O)c1cc2c(cc1[N+](=O)[O-])OCO2`, the growth inhibition is -18.4% (inactive).

As to `CC(=O)n1[nH]c(=O)n(-c2ccc(Cl)cc2)c1=O`, the growth inhibition was -73% (inactive).

On to `CCC(C)NCC/C(=C\[Si](C)(C)C)c1ccccc1` (stereo not given), for which the growth inhibition is 8.5% (inactive).

Consider `COc1ccc(Cl)cc1NC(=O)c1ccccc1C(=O)O`, for which the growth inhibition was -26.1% (inactive).

As to `CC(=O)c1c(O)cccc1O`, the growth inhibition is -3.75% (inactive).

Turning to `Cc1ccc2snc(C(=O)O)c2c1[N+](=O)[O-]`, the growth inhibition is 8.6% (inactive).

With `COC1(OC)C2(Cl)CC(C(=O)O)C1(Cl)C(Cl)=C2Cl` (stereo not given), the growth inhibition was 13.7% (inactive).

With `CC(CN1CCCC1)(Oc1ccccc1)C(=O)c1ccccc1` (stereo not given), the growth inhibition was 2.45% (inactive).

Take `ClC(Cl)=C(c1ccccc1)c1ccccc1`: the growth inhibition was 16.9% (inactive).

For the compound `C#CC(C)(C)CC`, the growth inhibition is 17.4% (inactive).

Consider `C[N+]([O-])(C/C=C/c1ccccc1)c1ccccc1` (stereo not given), for which the growth inhibition was -2.7% (inactive).

Turning to `CC(C)C1(C(C)C)OCC(CO)O1` (stereo not given), the growth inhibition was -9.3% (inactive).

With `CC1=C(OCCCl)C2CC1C1C(=O)N(c3ccccc3)C(=O)C21` (stereo not given), the growth inhibition is -4.75% (inactive).

In the case of `COC(=O)c1ccccc1Cl`, the growth inhibition is 26.1% (inactive).

Regarding `C=CCC(O)CC=C`, the growth inhibition was -1.7% (inactive).

`OCCSc1ccc(Cl)cc1`: the growth inhibition was 27.5% (inactive).

In the case of `N#CC(C#N)=CC(C#N)C#N`, the growth inhibition is -11.7% (inactive).

Consider `CC1CNC(=S)O1` (stereo not given), for which the growth inhibition is -16.7% (inactive).

Take `C[N+](C)(C)CCC(=O)N1C/C(=C\c2ccccc2)C(=O)/C(=C/c2ccccc2)C1`: the growth inhibition is -34.8% (inactive).

Regarding `NC(=O)Cc1csc(Br)n1`, the growth inhibition is 7.9% (inactive).

For `Nc1ncnc2nc(N3CCN(CCO)CC3)[nH]c12`, the growth inhibition is -12.5% (inactive).

Take `Cc1ccc(SC(C)/C=C/NNC2=NC(c3ccccc3)C(c3ccccc3)=NN2)cc1` (stereo not given): the growth inhibition is 24.1% (inactive).

As to `O=c1nc(Sc2ccccc2)ccn1C1OC(CO)C(O)C1O` (stereo not given), the growth inhibition is 5.95% (inactive).

For the compound `C[N+]1(C)CCC(C(=O)c2ccccc2)CC1`, the growth inhibition is 16.4% (inactive).

Take `N=C1C(O)=CC(=O)C(O)=C1C(=O)O`: the growth inhibition is 3.7% (inactive).

`CCNC(=O)OC1C=CS(=O)(=O)C1` (stereo not given): the growth inhibition was -10.2% (inactive).

`S=c1[nH]nc2nc3c4ccccc4c4ccccc4c3nn12`: the growth inhibition was 25.7% (inactive).

For the compound `Cc1ccc(S(=O)c2ccccc2C(O)(C(F)(F)F)C(F)(F)F)cc1` (stereo not given), the growth inhibition is 75.7% (active).

For `OC1CCCCC2CC2C1O` (stereo not given), the growth inhibition is -5.65% (inactive).

`CN(C)CC1CC=CCC1CN(C)C` (stereo not given): the growth inhibition is -8.7% (inactive).

Turning to `CCCCOC1NC(=O)NC(=O)C1(F)C(=O)OCC` (stereo not given), the growth inhibition was -0.85% (inactive).

Regarding `CC(=O)Nc1ccc(CCNC(=O)c2ccc3ccccc3c2O)cc1`, the growth inhibition was -13.4% (inactive).

Consider `O=C(Nc1nc(=S)[nH][nH]1)C(=O)C1C(=O)Nc2ccccc2S1=O` (stereo not given), for which the growth inhibition is -0.6% (inactive).

In the case of `CCOP(=O)(OCC)/C(C#N)=C/c1c(C)[nH]c2ccccc12`, the growth inhibition is 25.7% (inactive).

For the compound `Cc1cc(C)c(C#N)c(SC(C(=O)NC(C)(C)C)c2ccccc2)n1` (stereo not given), the growth inhibition was -14.3% (inactive).

For the compound `CCN(CC)CCOC(=O)c1c(C)cc(C)cc1C`, the growth inhibition was -7.9% (inactive).

With `Nc1nc(N)c2[nH]cnc2n1` (tested in a mixture with another compound), the growth inhibition was -12% (inactive).

With `CC(C)N(CC(=O)O)CC(=O)O`, the growth inhibition was -16.4% (inactive).

For the compound `Cc1c(CCOC=O)c(=O)[nH]c2nncn12`, the growth inhibition is 2.65% (inactive).

In the case of `CC(=O)Oc1c2oc3cc(O)c(O)cc3c2c(OC(C)=O)c2oc3cc(O)c(O)cc3c12`, the growth inhibition was -29.1% (inactive).

The values are drawn from PubChem BioAssay (NCI).
